Assay outcomes (PubChem BioAssay)
LANA-H2B inh: blocks KSHV LANA binding to histone H2A/H2B; Q9QR71; cell-free LANA-H2A/H2B peptide, fluorescence polarization; inhibition, % (test concentration not listed); 320,000 tested, 0.6% active; AID 2629; in the data active = inhibition mostly above about 10%, no sharp cut-off; inactive = mostly below about 6.7%
RTF Ca sens inh: cardiac RTF calcium desensitization | 340,000 tested, 0.12% active | inhibition, % at 7.15 µM | AID 493244 | P19429+P45379 | IANBD-labeled cardiac RTF, Ca2+ fluorescence;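 active = inhibition above the mean inhibition of all tested compounds plus 3 SD, cut at about 17% in these data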;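 note: assay run at fixed EC70 calcium of 1.6 mM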
C-LANA FP: KSHV C-LANA DNA binding inhibition; MBP-C-LANA/FAM-LBS DNA binding, fluorescence polarization; 340,000 tested, 0.078% active; inhibition, % at 9 µM;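 active = highest replicate inhibition at or above 60% at 9 µM, even if other replicates fall short; inactive = all replicates below 60% inhibition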;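 note: 0% = neutral control wells and 100% = 4 µM acridine orange control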
RTF Ca sens act: cardiac RTF calcium sensitization; P19429+P45379; IANBD-labeled TnC RTF fluorescence at EC20 calcium; 0% EC20 calcium, 100% full calcium; activation, % at 7.2 µM; 340,000 tested, 0.24% active; AID 493008;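 active = activation above the mean over all tested compounds plus 3 SD, cut at about 30% in these data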;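 note: rise in fluorescence read as greater calcium sensitivity of cardiac thin filaments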
Keap1-Nrf2 PPI: Keap1-Nrf2 (human) interaction inhibition. Q14145. Keap1 Kelch-Nrf2 peptide fluorescence polarization, 1536-well. inhibition, % at 9.4 µM. 340,000 tested, 0.15% active; in the data active = inhibition above about 12%;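 note: human Keap1 Kelch domain with fluorescein labeled Nrf2 9mer peptide probe; 0% = neutral control wells and 100% = peptide positive control; higher means more block of Keap1 binding to Nrf2 peptide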
Target sequence (Q14145 whole entry, looked up, the tested form may be a part): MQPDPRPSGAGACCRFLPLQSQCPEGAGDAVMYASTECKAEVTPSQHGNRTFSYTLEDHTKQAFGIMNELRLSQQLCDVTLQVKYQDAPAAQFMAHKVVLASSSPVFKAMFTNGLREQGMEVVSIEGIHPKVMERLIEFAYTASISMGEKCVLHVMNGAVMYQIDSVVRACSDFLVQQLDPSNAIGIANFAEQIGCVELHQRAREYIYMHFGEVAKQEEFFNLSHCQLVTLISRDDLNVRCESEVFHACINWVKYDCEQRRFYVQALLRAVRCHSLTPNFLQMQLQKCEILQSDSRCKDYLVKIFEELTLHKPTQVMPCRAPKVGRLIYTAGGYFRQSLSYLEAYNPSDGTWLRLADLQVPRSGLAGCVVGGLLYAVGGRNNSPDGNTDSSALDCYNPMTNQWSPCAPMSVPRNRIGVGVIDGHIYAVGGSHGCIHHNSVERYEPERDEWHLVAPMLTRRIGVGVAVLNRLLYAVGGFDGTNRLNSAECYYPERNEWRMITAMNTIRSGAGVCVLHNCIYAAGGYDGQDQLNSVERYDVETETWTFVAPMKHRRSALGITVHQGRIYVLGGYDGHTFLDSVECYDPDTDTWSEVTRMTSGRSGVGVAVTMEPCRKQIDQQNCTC
Active calls of the source: *; · = no result given; + = active, no number; ! = a repeat was not active. A selection: hits, their analogues and other compounds. The true share with any hit is near 1%.

SMILES	LANA-H2B inh	RTF Ca sens inh	C-LANA FP	RTF Ca sens act	Keap1-Nrf2 PPI
Cc1nc(Cl)c2c(n1)NC(=O)CO2	5	·	·	·	·
Cc1ccc(NC(=O)c2ccc3c(c2)NC(=O)CS3)nc1	-4	-2	1	-10	-2
Oc1ccc(N2CCN(Cc3c(-c4ccccc4)nc4ccccn34)CC2)cc1	5	-6	0	-6	-1
O=S(=O)(Nc1ccc2c(c1)OCO2)c1ccc(F)c(F)c1	27*	-3	-3	-1	-6
CN(C)C(=O)c1cc(C(=O)c2ccccc2Br)c[nH]1	-6	-7	0	-1	0
CC(NCC(=O)Nc1ccccc1C(=O)NC1CC1)c1ccc(S(N)(=O)=O)cc1 (stereo not given)	+	1	-2	1	-2
NC(=O)c1c(NC(=O)c2ccccc2)sc2c1CCN(Cc1ccccc1)C2	7	-34	4	49*	-17
COc1ccc(C(CNC(=O)c2ccc(S(=O)(=O)N3CCCC3)cc2)N(C)C)cc1OC (stereo not given)	-1	-8	-5	-4	-2
Cn1c(=O)c(=O)n(C)c2cc(S(=O)(=O)N3CCC(Cc4ccccc4)CC3)ccc21	13*	-6	-1	-2	-5
COc1cc(C(=O)NNC(=O)CCOc2ccccc2)cc(OC)c1OC	17*	-6	4	1	-5
COc1ccc(NC(=O)[C@@H]2[C@@H]3C(=O)N(C4CCCCC4)C(=O)[C@@H]3C3c4ccccc4C=CN32)cc1 (stereo not given in full)	17*	-10	-4	1	-2
COC(=O)c1ccc(/C=N/NC(=O)C2CC(=O)N(c3ccc(F)cc3)C2)cc1 (stereo not given)	13*	-14	0	2	-1
CCOC(=O)c1ncn2c1CN(C)C(=O)c1cc(F)ccc1-2	29*!	7	0	5	-1
O=c1[nH]c(=S)[nH]cc1Oc1ccccc1	·	-4	0	-3	2
COc1cccc(/C=N/NC(=O)c2c(C)nc3ccc(Cl)cn23)c1O	2	-4	4	3	-1
Cc1ccc(S(=O)(=O)/N=C(/Nc2c(C)cccc2C)c2ccccc2)cc1	-4	-6	1	4	4
O=C1/C(=C/c2ccccc2)Oc2cc(OC(=O)N3CCOCC3)ccc21	1	-6	-1	-13	2
O=C(Nc1ccccc1Cl)NC1CCCCCCC1	2	2	1	-1	0
CCOc1ccc(CC(=O)Nc2nccs2)cc1OCC	21*	-4	-1	-3	0
COc1cccc(C(=O)Nc2ccc(NC(C)=O)cc2)c1	41*	-6	-1	4	2
COCCNC(=O)/C(C#N)=C\c1ccc(CNS(=O)(=O)c2ccccc2)o1	4	3	-1	-3	1
O=C(Nc1c2c(nn1-c1ccc(Cl)cc1)CS(=O)(=O)C2)c1ccccc1	-2	1	0	3	0
Nc1ccc(C(=O)O)cc1[N+](=O)[O-]	-1	-4	2	3	-4
COCc1ccc(C(=O)N2CCCC(Nc3ccc(F)c(F)c3)C2)s1 (stereo not given)	95*	-1	-1	-3	-3
COc1cccc(CNc2ccc3[nH]c(=O)[nH]c3c2)c1OCc1ccccc1F	-8	4	1	5	-3
SMILES	LANA-H2B inh	RTF Ca sens inh	C-LANA FP	RTF Ca sens act	Keap1-Nrf2 PPI
Nc1c(Br)cc(Br)c2c1C(=O)c1c(cccc1S(=O)(=O)O)C2=O	·	7	0	-5	-2
O=C(NC(=S)Nc1ccc2c(c1)OCCO2)c1ccccc1F	13*	-1	0	0	-2
COc1ccc(CCNC(=O)c2nn(C)c3c2CS(=O)(=O)c2ccccc2-3)cc1OC	1	-6	1	-5	4
CCn1c(/C=C/c2c(C)n(CC)c3ccccc23)nc2ccccc2c1=O	2	-8	8	-5	2
COc1ccc(CCC(=O)NCCS(=O)(=O)N2CCN(c3ccc(F)cc3)CC2)cc1	-1	-4	-2	-11	3
Cc1ccc(C)c(N2CCN(CCN3CCCCC3)CC2)c1	-3	4	-1	4	4
CCC(=O)n1nc(-c2ccc(Cl)cc2)nc1SC	2	5	0	-1	3
S=C(NCc1ccc(Cl)cc1)NC1CCN(Cc2ccccc2)CC1	-5	-9	0	-1	-5
CC(=O)Nc1ccc(C(=O)OCCc2ccccc2)cc1	15*	-5	-2	10	-11
COc1ccc(S(=O)(=O)NN(C)C(=O)c2nn(-c3ccccc3)ccc2=O)cc1	-1	0	-1	-1	-4
Cc1cc(C)c(NC(=O)CNC(=O)c2ccc3c(=O)n4c(nc3c2)CCC4)c(C)c1	5	-6	-2	-4	-6
Cc1noc(C)c1NC(=O)Nc1ccc2c(c1)C(=O)N([C@H](C)CO)C[C@H](C)[C@@H](CN(C)S(=O)(=O)c1cccs1)O2	-1	4	-1	-5	0
O=S1(=O)CCN(C(CCO)c2cccc(C(F)(F)F)c2)CC1 (stereo not given)	+	15	1	0	-2
Nc1c([N+](=O)[O-])c(=O)oc2ccccc12	-2	1	-1	-3	-3
CC1CN(C(C)C(=O)NC(c2ccccc2)c2ccccc2)CC(C)O1 (stereo not given)	-3	-2	2	4	0
Nc1ccc2nc3c(=O)n(CCc4ccccc4)c(=O)[nH]c3nc2c1	6	·	·	·	·
N#CCC(=O)Nc1ncc(Cc2ccccc2Cl)s1	33*	2	0	-2	-2
CC(=O)Nc1sc(/C(C#N)=C\c2cccc(Cl)c2)nc1-c1ccc(C)cc1	-6	-96	1	43*	-3
CC(C)C1COC(c2cccn2Cc2ccccc2Cl)=N1 (stereo not given)	20*	7	0	-7	0
COc1ccccc1N=Cc1c(C)c(C#N)c2[nH]c3ccccc3n2c1=O	3	-13	0	62*	0
O=c1oc2c(O)cccc2cc1-c1nc2ccccc2[nH]1	3	-283	2	153*	8
O=CNc1ccccc1	96*	-1	1	-3	-2
CCOC(=O)c1c(-c2ccccc2)c[nH]c1C	·	-4	·	2	-6
Clc1ccc(OCCN2CCOCC2)cc1Cl	17*	1	-1	-3	4
CCc1ccc(C(C)NC(=O)c2ccc(F)cc2)cc1 (stereo not given)	-1	-4	-1	1	-1
CC(C)CCN(C)C1CCN(S(=O)(=O)c2cccc(C(F)(F)F)c2)CC1	25*	-1	3	-2	-1
